From PubChem BioAssay
Calls of active or inactive are those of the source.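 The calls were made as follows: active = viability loss from added drug above about 55%, and viability with drug at most 40%, in both replicates (limit read from the data, passing the limit was not always enough); inconclusive = both conditions met in only one replicate; inactive = neither replicate meets both conditions.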

test: reversal of MRP1-mediated doxorubicin resistance, pilot screen, H69AR cells, doxorubicin co-treatment (AID 601); settings: H69AR cells + 2 uM doxorubicin, CellTiter-Glo, 72 h; at 10 µM; stronger effect = higher value

SMILES	differential viability (reversal)
Cc1nnc(NC(=O)CCC(=O)N2CCC(C)CC2)s1	1.93% (inactive)
Cc1ccc(-c2ccc(=O)n(CC(=O)NCCCN3CCCCC3C)n2)cc1 (stereo not drawn)	-3.54% (inactive)
O=C(CN1CCN(Cc2ccccc2)CC1)Nc1ccc(Cl)cn1	-1.43% (inactive)
O=C(Nc1cccc(OCC(=O)N2CCOCC2)c1)C1CCCCC1	-0.43% (inactive)
O=C(CN1CCN(c2ccccn2)CC1)N1c2ccccc2CCc2ccccc21	-0.175% (inactive)
CCOc1ccc(NC(=O)C2CC(=O)N(CC)C(=Nc3ccc4c(c3)OCO4)S2)cc1 (stereo not drawn)	-0.76% (inactive)
CNC(=O)NCCN1CCCC1=O	14.5% (inactive)
CCCNC(=O)c1cc(S(=O)(=O)N2CCc3ccccc32)ccc1F	6.73% (inactive)
Cc1cc(NC(=O)c2cnn3c(C(F)F)cc(C4CC4)nc23)no1	-12.8% (inactive)
CCOC(=O)Cc1csc(/C(=N/O)C(N)=O)n1	-4.43% (inactive)
O=C(COC(=O)c1cccc(S(=O)(=O)N2CCc3ccccc32)c1)NC1CCS(=O)(=O)C1 (stereo not drawn)	0.47% (inactive)
CN1[C@@H](CC(=O)c2ccccc2)CCC[C@H]1C[C@H](O)c1ccccc1	-4.62% (inactive)
O=C(CSc1n[nH]c(=O)[nH]c1=O)c1ccccc1	4.23% (inactive)
CC(O)Cn1cnc2c1c(=O)n(C)c(=O)n2C (stereo not drawn)	-0.25% (inactive)
O=C(CNCC1CCCO1)Nc1ccccc1-n1cccc1 (stereo not drawn)	5.03% (inactive)
COc1cccc(N2CCN(CC(=O)c3c[nH]c4ccc(OC)cc34)CC2C)c1 (stereo not drawn)	-11.7% (inactive)
COC(=O)c1c(NC(=O)CCc2ccc(C)o2)sc(C)c1C	1.81% (inactive)
O=C(COC(=O)c1cc(S(=O)(=O)N2CCOCC2)cs1)c1ccccc1	16.3% (inactive)
Cc1ccc(S(=O)(=O)NCC(=O)OCN2C(=O)c3ccccc3C2=O)cc1	-10.3% (inactive)
COc1ccc(C(=O)Nc2ccc(S(=O)(=O)Nc3onc(C)c3C)cc2)cc1	23.6% (inactive)

SMILES	differential viability (reversal)
O=C(O)CCN(CCC(=O)O)c1nnc(SCc2ccccc2)s1	7.11% (inactive)
CS(=O)(=O)N(CC(=O)N1CCc2ccccc2C1)c1ccc2c(c1)OCO2	14.2% (inactive)
C=CCSc1nnc(NC(=O)c2ccc(S(=O)(=O)NCC3CCCO3)cc2)s1 (stereo not drawn)	-2.83% (inactive)
OC(CCCN1CCC(O)(c2ccc(Cl)cc2)CC1)c1ccc(F)cc1 (stereo not drawn)	-6.19% (inactive)
COc1ccc(C(O)C(CN2CCOCC2)c2ccccc2)cc1F (stereo not drawn)	4.89% (inactive)
C=CCn1c(SCC(=O)NCC2CCCO2)nc2scc(-c3ccco3)c2c1=O (stereo not drawn)	-1.34% (inactive)
Cc1ccc(C)c(CSc2nnc(CCN)o2)c1	-20.6% (inactive)
Cc1c(N=C2SCC(=O)N2c2c(C)n(C)n(-c3ccccc3)c2=O)c(=O)n(-c2ccccc2)n1C	3.54% (inactive)
COc1cc(C2N=C(c3ccccc3)NO2)cc(Br)c1O (stereo not drawn)	-4.25% (inactive)
CC1(C)Cc2c(sc3c2C2=NCCN2C=N3)CS1	5.41% (inactive)
Cc1ccc(C(C(=O)NC2CCCCC2)N(C(=O)c2csnn2)C2CCCC2)o1 (stereo not drawn)	1.01% (inactive)
Cc1cn2c(-c3ccncc3)nnc2s1	7.13% (inactive)
CCOc1ccc(S(=O)(=O)Nc2ccc(Cl)cn2)c(C)c1C	-2.8% (inactive)
CN(C)CCC(c1ccc(Br)cc1)c1ccccn1 (stereo not drawn)	10.6% (inactive)
COc1ccc(C(c2nnnn2C2CCCC2)N2CCC(C)CC2)c(OC)c1 (stereo not drawn)	-8.92% (inactive)
COCCN(CCOC)C(=O)CCn1c(=O)oc2ccccc21	-7.45% (inactive)
CCOC(=O)c1sc2cccc(F)c2c1N	5.58% (inactive)
CC1=NN(c2ccccc2)C(=O)C1	-10.1% (inactive)
COc1nc(-c2ccc(Cl)cc2)ccc1-c1noc(-c2ccncc2)n1	1.99% (inactive)

same assay, conditions: H69AR cells + 2 uM doxorubicin, CellTiter-Glo, 72 h; measured here: viability with 2 uM doxorubicin; at 10 µM; stronger effect = lower value

SMILES	viability
Cc1nnc(NC(=O)CCC(=O)N2CCC(C)CC2)s1	88.9%
Cc1ccc(-c2ccc(=O)n(CC(=O)NCCCN3CCCCC3C)n2)cc1 (stereo not drawn)	95.4%
O=C(CN1CCN(Cc2ccccc2)CC1)Nc1ccc(Cl)cn1	86.5%
O=C(Nc1cccc(OCC(=O)N2CCOCC2)c1)C1CCCCC1	112%
O=C(CN1CCN(c2ccccn2)CC1)N1c2ccccc2CCc2ccccc21	108%
CCOc1ccc(NC(=O)C2CC(=O)N(CC)C(=Nc3ccc4c(c3)OCO4)S2)cc1 (stereo not drawn)	84.7%
CNC(=O)NCCN1CCCC1=O	87.5%
CCCNC(=O)c1cc(S(=O)(=O)N2CCc3ccccc32)ccc1F	90.3%
Cc1cc(NC(=O)c2cnn3c(C(F)F)cc(C4CC4)nc23)no1	95.1%
CCOC(=O)Cc1csc(/C(=N/O)C(N)=O)n1	97.1%
O=C(COC(=O)c1cccc(S(=O)(=O)N2CCc3ccccc32)c1)NC1CCS(=O)(=O)C1 (stereo not drawn)	101%
CN1[C@@H](CC(=O)c2ccccc2)CCC[C@H]1C[C@H](O)c1ccccc1	88.7%
O=C(CSc1n[nH]c(=O)[nH]c1=O)c1ccccc1	97%
CC(O)Cn1cnc2c1c(=O)n(C)c(=O)n2C (stereo not drawn)	96.1%
O=C(CNCC1CCCO1)Nc1ccccc1-n1cccc1 (stereo not drawn)	90.6%
COc1cccc(N2CCN(CC(=O)c3c[nH]c4ccc(OC)cc34)CC2C)c1 (stereo not drawn)	82.1%
COC(=O)c1c(NC(=O)CCc2ccc(C)o2)sc(C)c1C	79.9%
O=C(COC(=O)c1cc(S(=O)(=O)N2CCOCC2)cs1)c1ccccc1	83.5%
Cc1ccc(S(=O)(=O)NCC(=O)OCN2C(=O)c3ccccc3C2=O)cc1	115%
COc1ccc(C(=O)Nc2ccc(S(=O)(=O)Nc3onc(C)c3C)cc2)cc1	93.4%

SMILES	viability
O=C(O)CCN(CCC(=O)O)c1nnc(SCc2ccccc2)s1	86.5%
CS(=O)(=O)N(CC(=O)N1CCc2ccccc2C1)c1ccc2c(c1)OCO2	87.8%
C=CCSc1nnc(NC(=O)c2ccc(S(=O)(=O)NCC3CCCO3)cc2)s1 (stereo not drawn)	93.2%
OC(CCCN1CCC(O)(c2ccc(Cl)cc2)CC1)c1ccc(F)cc1 (stereo not drawn)	72.3%
COc1ccc(C(O)C(CN2CCOCC2)c2ccccc2)cc1F (stereo not drawn)	97.8%
C=CCn1c(SCC(=O)NCC2CCCO2)nc2scc(-c3ccco3)c2c1=O (stereo not drawn)	94.2%
Cc1ccc(C)c(CSc2nnc(CCN)o2)c1	91.8%
Cc1c(N=C2SCC(=O)N2c2c(C)n(C)n(-c3ccccc3)c2=O)c(=O)n(-c2ccccc2)n1C	90.6%
COc1cc(C2N=C(c3ccccc3)NO2)cc(Br)c1O (stereo not drawn)	89%
CC1(C)Cc2c(sc3c2C2=NCCN2C=N3)CS1	99.4%
Cc1ccc(C(C(=O)NC2CCCCC2)N(C(=O)c2csnn2)C2CCCC2)o1 (stereo not drawn)	79.4%
Cc1cn2c(-c3ccncc3)nnc2s1	92.7%
CCOc1ccc(S(=O)(=O)Nc2ccc(Cl)cn2)c(C)c1C	90.4%
CN(C)CCC(c1ccc(Br)cc1)c1ccccn1 (stereo not drawn)	91.4%
COc1ccc(C(c2nnnn2C2CCCC2)N2CCC(C)CC2)c(OC)c1 (stereo not drawn)	96.7%
COCCN(CCOC)C(=O)CCn1c(=O)oc2ccccc21	96.5%
CCOC(=O)c1sc2cccc(F)c2c1N	82.5%
CC1=NN(c2ccccc2)C(=O)C1	105%
COc1nc(-c2ccc(Cl)cc2)ccc1-c1noc(-c2ccncc2)n1	80.4%
